Assay results from PubChem BioAssay (NCATS).
Inconclusive results are not listed. A number with no mark means an inactive call. Active and inactive are the calls of the source. Unless noted, the call rests on the fitted dose curve.

Experiments:
[1] = Cell Viability - BJ (AID 421); details: BJ fibroblast viability, qHTS;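 further: potency means the concentration at half of the fitted maximal effect; cells exposed to compound for 40 hours at 37 °C before readout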
Method in brief: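 Normal human BJ foreskin fibroblasts, 1500/well in complete medium, treated 40 hr at 37 °C. Cellular ATP by CellTiter-Glo luminescence; normalized to DMSO and 100 uM tamoxifen, AC50 from Hill fit.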

[2] = Cell Viability - Jurkat (AID 426;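 active means dose-dependent loss of cell ATP signal giving a full or clear fitted curve, ranked by lower potency value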; further: potency means the concentration at half of the fitted maximal effect); details: qHTS
Method in brief: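 qHTS, 1536-well; Jurkat E6-1, 5000 cells/well, complete medium; cpd 40 hr, 37 °C; CellTiter-Glo 20 min RT; luminescence. AC50 by Hill fit.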

[3] = Cell Viability - Hek293 (AID 427;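 active means compounds whose dose-response curve shows a full or clear partial loss of cell viability, called from curve shape rather than a numeric limit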;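 further: potency means the concentration at half of the fitted maximal effect; cells exposed to compound for 40 hours at 37 °C before reading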); details: qHTS
Method in brief: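 HEK293 cells in complete medium were exposed to compound for 40 hr at 37 °C, then cellular ATP was read by CellTiter-Glo luminescence. Data were normalized to DMSO (basal) and 100 uM tamoxifen (100% inhibition), and AC50 came from Hill fits.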

[4] = Cell Viability - HepG2 (AID 433); details: qHTS;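 further: potency means the concentration at half of the fitted maximal effect; potency for ATP loss meaning cytotoxicity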
Method in brief: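 HepG2 hepatocellular carcinoma cells (1500/well) were treated with compounds for 40 h at 37 °C in complete medium; intracellular ATP was read by CellTiter-Glo luminescence. Data were normalized to DMSO and 100 uM tamoxifen, and AC50 came from Hill fits.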

[5] = Cell Viability - MRC5 (AID 434); details: MRC5 lung fibroblast viability, qHTS;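 further: potency means the concentration at half of the fitted maximal effect; potency reflects cytotoxicity seen as loss of intracellular ATP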
Method in brief: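 MRC5 normal human lung fibroblasts, 1500 cells/well, exposed to compound for 40 hr at 37 C. Cellular ATP was read by CellTiter-Glo luminescence; data normalized to DMSO and 100 uM tamoxifen, with AC50 from Hill fits.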

[6] = Cell Viability - SK-N-SH (AID 435); details: SK-N-SH neuroblastoma cell viability qHTS;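 further: potency means the concentration at half of the fitted maximal effect; compound exposure lasted 40 h at 37 °C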
Method in brief: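 SK-N-SH human neuroblastoma cells (1500/well) were exposed to compounds in complete medium for 40 h at 37 °C, and intracellular ATP was then measured by CellTiter-Glo luminescence. AC50 was taken from Hill fits, normalized to DMSO and 100 uM tamoxifen.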

[7] = NFAT Signaling Pathway (AID 444; active means well fitted curve in either direction with a large enough effect, not every such curve was filed as active;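 further: carbachol stimulus at about its EC50 of 1 µM final; on the % scale 0 is the no-effect control and ±100 the full control effect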); details: Jurkat NFAT-bla M1, carbachol, beta-lactamase ratio, 5 h; at 17.2 µM (top of the series) unless noted
Method in brief: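 Jurkat cells with NFAT-driven β-lactamase reporter and co-expressed M1 receptor, stimulated with carbachol (final 1 uM, ~EC50), compound titration, 5 h at 37 °C. CCF4 loaded 1 h at RT; 460/530 nm ratio gave %activity and AC50.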

[8] = Stat Signaling Pathway (AID 446; active means well fitted curve in either direction with a large enough effect, not every such curve was filed as active;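 further: ME-180 cervical cancer cells given 40 pM IL-6 alongside compound; SIE-controlled beta-lactamase reporter measured as 460/530 nm FRET emission ratio; on the % scale 0 is the no-effect control and ±100 the full control effect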); details: ME-180 SIE beta-lactamase reporter, IL-6 stimulated, 5 h; series mostly up to 17.2 µM
Method in brief: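 ME-180 cells carrying a SIE-driven beta-lactamase reporter are stimulated with 40 pM IL-6 for 5 h at 37C in the presence of compound. The 460/530 nm FRET substrate ratio is read after 2.5 h at RT. Data are normalised to 300 pM IL-6 and to 125 nM JAK inhibitor controls.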

Question: What does the source list for `O=P(O)(O)O`?
Answer: Potency [1]: > 92 µM; Potency [2]: > 92 µM; Potency [3]: > 92 µM; Potency [4]: > 92 µM; Potency [5]: > 92 µM; Potency [6]: > 92 µM

Question: With `Nc1ccc(N=Nc2ccccc2)c(N)n1` as the compound, how does the Potency [1] read?
Answer: > 92 µM

Question: And the Potency [3]?
Answer: > 92 µM

Question: What about the Potency [4] of the same compound?
Answer: > 92 µM

Question: And the Potency [5]?
Answer: > 92 µM

Question: And the Potency [6]?
Answer: > 92 µM

Question: What about the activity change, negative = inhibition [7] of the same compound?
Answer: -10%

Question: What about the outcome [8] of the same compound?
Answer: inactive

Question: Which Potency [1] does the source give for `O=c1n(CC2CO2)c(=O)n(CC2CO2)c(=O)n1CC1CO1` (stereo unspecified) here?
Answer: 30.6 µM (active)

Question: And the Potency [2]?
Answer: 14.7 µM (active)

Question: And the Potency [5]?
Answer: 51.4 µM (active)

Question: Which results are given for `OCl`?
Answer: Potency [1]: > 92 µM; Potency [2]: > 92 µM; Potency [3]: > 92 µM; Potency [4]: > 92 µM; Potency [5]: > 92 µM; Potency [6]: > 92 µM

Question: Which Potency [1] does the source give for `CC(C)(C)CC(C)(C)c1ccc(OCCO)cc1` here?
Answer: > 92 µM

Question: What about the Potency [2] of the same compound?
Answer: > 92 µM

Question: And the Potency [5]?
Answer: > 92 µM

Question: And the Potency [6]?
Answer: > 92 µM

Question: What does the source list for `CC/C=C\C/C=C\C/C=C\CCCCCCCC(=O)O`?
Answer: Potency [1]: > 92 µM; Potency [3]: > 92 µM; Potency [4]: > 92 µM; Potency [5]: > 92 µM; Potency [6]: > 92 µM
